The values below come from PubChem BioAssay (EPA / NIEHS).

Records with an inconclusive call do not appear. Active and inactive are the calls of the source. How the source made its calls: active means hit-call score of the fitted dose curve at least 0.9, where 1 is the maximum; inconclusive means response in the unintended direction; inactive means score below 0.9.

Chain of Nuclear receptor subfamily 4 group A member 2 (Homo sapiens) (P43354 whole entry, looked up): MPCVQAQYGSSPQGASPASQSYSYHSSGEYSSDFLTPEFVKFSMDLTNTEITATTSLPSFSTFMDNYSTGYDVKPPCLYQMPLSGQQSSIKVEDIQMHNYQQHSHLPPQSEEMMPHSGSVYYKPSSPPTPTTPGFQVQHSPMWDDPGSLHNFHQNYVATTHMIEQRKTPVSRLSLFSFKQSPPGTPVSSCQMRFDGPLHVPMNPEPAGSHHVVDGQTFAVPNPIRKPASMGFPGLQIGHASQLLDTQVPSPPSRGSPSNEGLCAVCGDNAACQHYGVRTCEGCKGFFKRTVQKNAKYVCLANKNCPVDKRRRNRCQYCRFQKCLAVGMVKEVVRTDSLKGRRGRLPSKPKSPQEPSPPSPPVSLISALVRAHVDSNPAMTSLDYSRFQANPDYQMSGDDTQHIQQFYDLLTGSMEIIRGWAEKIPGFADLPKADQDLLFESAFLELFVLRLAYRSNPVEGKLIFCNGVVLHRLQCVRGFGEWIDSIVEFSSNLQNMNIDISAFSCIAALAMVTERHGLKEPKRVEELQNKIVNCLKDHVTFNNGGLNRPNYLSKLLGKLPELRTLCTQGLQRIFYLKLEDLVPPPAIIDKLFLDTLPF

The assay concerns the target Nuclear receptor subfamily 4 group A member 2 (Homo sapiens) (UniProt P43354). The assay is described as follows: ATG_NURR1_TRANS: Attagene TRANS-FACTORIAL HepG2 Assay for human Nuclear Receptor Related Protein 1 (NURR1) (AID 2282985). As to conditions: HepG2 Attagene TRANS reporter, mRNA readout. Here is the method: ATG_TRANS is a cell-based, multiplexed-readout assay that uses HepG2, a human liver cell line, with measurements taken at 24 hours after chemical dosing in a 24-well plate.ATG_NURR1_TRANS is one of 30 assay component(s) measured or calculated from the ATG_TRANS assay. It is designed to make measurements of mRNA induction, a form of inducible reporter, as detected with fluorescence intensity signals by Reverse transcription polymerase chain reaction (RT-PCR) and Capillary electrophoresis technology.Data from the assay component ATG_NURR1_TRANS was analyzed into 1 assay endpoint. This assay endpoint, ATG_NURR1_TRANS, was analyzed in the positive analysis fitting direction relative to DMSO as the negative control and baseline of activity. Using a type of inducible reporter, measures of mRNA for gain-of-signal activity can be used to understand the reporter gene at the transcription factor-level as they relate to the gene NR4A2. Furthermore, this assay endpoint can be referred to as a primary readout, because this assay has produced multiple assay endpoints where this one serves a reporter gene function. To generalize the intended target to other relatable targets, this assay endpoint is annotated to the nuclear receptor intended target family, where the subfamily is orphan.
Human liver HepG2 cells are transiently transfected with multiple reporter transcription units (MRTUs) in 6-well plates using FuGene 6 reagent (Roche; 3 ml FuGene/1 mg DNA). The MRTU constructs are regulated by a cis-regulating element (promoter). […] A major difference between the CIS and TRANS system is that in CIS activities of endogenous TFs are measured, whereas the TRANS assay evaluates changes in activities of exogenous, chimeric NR-Gal4 proteins. […] At the end of 24 hour incubation, total RNA was isolated using TriZol reagent (Invitrogen). The isolated RNA is then reverse-transcribed using oligo(dT) primer and Mo-MLV reverse transcriptase (Invitrogen) with DNAse I (Ambion) treatment for 30 min. The one-tenth of the produced cDNA was amplified by PCR using Taq DNA polymerase (Invitrogen) and two reporter sequence-specific primers. The PCR products were fluorescently labeled by primer extension with 6-arboxyfluorescein (6-FAM) 5'-labeled reporter sequence-specific primer (2 min at 95 C, 20 s at 68 C and 10 min at 72 C) and these products were digested with 5U of HpaI (New England Biolabs) for 2h at 37 C. The fragments were purified using Qiaquick PCR columns (Qiagen), analyzed on an ABI 3130xL genetic analyzer (Applied Biosystems) with peak positions identified by using a set of X-rhodamine (ROX)-labeled MapMarker1000 molecular weight standards (BioVentures). The raw capillary electrophoresis data was processed using Attagraph software (Attagene).
For `ClCCCl`, the molecule was classed as inactive. In the case of `CNC(=O)Oc1ccc2c(c1)[C@]1(C)CCN(C)[C@@H]1N2C`, the outcome was inactive. The same measure, in the same setting: next, `CC(C)=CCC[C@](C)(O)[C@@H]1CC=C(C)CC1`: “inactive”. Consider `CC(C)C[C@H]1C(=O)N2CCC[C@H]2[C@]2(O)O[C@](NC(=O)[C@@H]3C=C4c5cccc6[nH]c(Br)c(c56)C[C@H]4N(C)C3)(C(C)C)C(=O)N12`, for which the concentration at half-maximal activity (AC50) is 5.67 µM (active).

In the case of `Cc1ccccc1C=O`, the molecule was called inactive. On the same count and under the same terms, for `CC(=O)OCc1ccc2c(c1)OCO2` the value was “inactive”; for `O=P(c1ccccc1)(c1ccccc1)c1ccccc1`, “inactive”; for `CC(C)c1cccc(O)c1`, “inactive”. For the molecule `NCCCCCCN`, the molecule was called inactive. With `Clc1nc(C(Cl)(Cl)Cl)c(Cl)c(Cl)c1Cl`, the call was inactive.

On to `CC(C)=CCC[C@H](C)CC=O`, for which the molecule was classed as inactive. With `COC(=O)C1=C(C)NC(C)=C(C(=O)OCCN(C)Cc2ccccc2)C1c1cccc([N+](=O)[O-])c1` (stereo not given), the AC50 is 27.2 µM (active).

Turning to `CCCCCCCCCOC(C)=O`, the call was inactive.

With `NC(N)=NC(=O)c1nc(Cl)c(N)nc1N`, the result was inactive.

As for `CNCCO`, the call was inactive.

As to `CC(=O)O[C@]1(C(C)=O)CC[C@H]2[C@@H]3C[C@H](C)C4=CC(=O)CC[C@]4(C)[C@H]3CC[C@@]21C`, the concentration at half-maximal activity (AC50) was 16.8 µM (active). For the molecule `O=Cc1ccc(Cl)c([N+](=O)[O-])c1`, the molecule was called inactive. On the same count and under the same terms, for `Nc1cc([N+](=O)[O-])ccc1O` the value was “inactive”; for `CC(C)(COC(=O)c1ccccc1)COC(=O)c1ccccc1`, “inactive”; for `CC1(C)CCC(C)(C)c2cc(C(=O)Nc3ccc(C(=O)O)cc3)ccc21`, “inactive”. Same read-out and setting: for `O=S(=O)(O)c1ccc(O)c2ncccc12` the value was “inactive”; for `C[C@]12CC[C@H]3[C@@H](CCC4=CC(=O)CC[C@@]43C)[C@@H]1CC[C@@H]2C(=O)CO`, “inactive”; for `N#Cc1ccccc1`, “inactive”.

`CCOc1ccccc1OCC`: the call was inactive. Take `CCCCCCOC(=O)CCCCC`: the molecule was classed as inactive. On the same count and under the same terms, for `CCCCCCCCCCCCCOS(=O)(=O)O` the value was “inactive”.

In the case of `CC(=O)C=CC1=C(C)CCCC1(C)C`, the call was inactive. On the same count and under the same terms, next, `Cc1ccc(C(C)C)cc1O`: “inactive”; `O=C[C@@H](O)[C@H](O)[C@H](O)CO`: “inactive”. Same read-out and setting: next, `Cc1c(N(C)C)c(=O)n(-c2ccccc2)n1C`: “inactive”; `O=C(O)CCCCCCCCCCC(=O)O`: “inactive”; `C=CCOC(=O)CCC1CCCCC1`: “inactive”.

For the molecule `COc1ccc(Nc2ccccc2)c(C)c1`, the concentration at half-maximal activity (AC50) was 143 µM (active). Take `O=C(Cl)c1cccc(C(=O)Cl)c1`: the call was inactive.

As to `CCCCCCCCCCC(CO)CCCCCCCC` (stereo not given), the outcome was inactive.

As for `CCc1ccc(C=O)cc1`, the molecule was called inactive.

As to `CC(C)C(C)(C)C(C)(C)C(C)(C)S`, the molecule was called inactive. For `Sc1nc(S)nc(S)n1`, the molecule was classed as inactive. As to `CCCC(=O)c1cc(O)c(O)cc1O`, the result was inactive. The same measure, in the same setting: for `CCCCCCCCCCCCCCCCCC(=O)OCC(CC)CCCC` (stereo not given) the value was “inactive”.
